From the supplement of paper PMC3334620
Whole data set: some 33,000 sequences, median “E-score (-0.5 to 0.5)” near -0.012, cut for the highest 2% near 0.29. The entries come from a sample that favours the highest values as a whole.

biological target: T1, Ybr033w (UniProt P38073); experiment: PBM E-score (8-mer binding enrichment) (E-score (-0.5 to 0.5)); higher = stronger / more preferred TF binding; settings: protein concentration: 200 nM; construct: GST-full length
T1 sequence: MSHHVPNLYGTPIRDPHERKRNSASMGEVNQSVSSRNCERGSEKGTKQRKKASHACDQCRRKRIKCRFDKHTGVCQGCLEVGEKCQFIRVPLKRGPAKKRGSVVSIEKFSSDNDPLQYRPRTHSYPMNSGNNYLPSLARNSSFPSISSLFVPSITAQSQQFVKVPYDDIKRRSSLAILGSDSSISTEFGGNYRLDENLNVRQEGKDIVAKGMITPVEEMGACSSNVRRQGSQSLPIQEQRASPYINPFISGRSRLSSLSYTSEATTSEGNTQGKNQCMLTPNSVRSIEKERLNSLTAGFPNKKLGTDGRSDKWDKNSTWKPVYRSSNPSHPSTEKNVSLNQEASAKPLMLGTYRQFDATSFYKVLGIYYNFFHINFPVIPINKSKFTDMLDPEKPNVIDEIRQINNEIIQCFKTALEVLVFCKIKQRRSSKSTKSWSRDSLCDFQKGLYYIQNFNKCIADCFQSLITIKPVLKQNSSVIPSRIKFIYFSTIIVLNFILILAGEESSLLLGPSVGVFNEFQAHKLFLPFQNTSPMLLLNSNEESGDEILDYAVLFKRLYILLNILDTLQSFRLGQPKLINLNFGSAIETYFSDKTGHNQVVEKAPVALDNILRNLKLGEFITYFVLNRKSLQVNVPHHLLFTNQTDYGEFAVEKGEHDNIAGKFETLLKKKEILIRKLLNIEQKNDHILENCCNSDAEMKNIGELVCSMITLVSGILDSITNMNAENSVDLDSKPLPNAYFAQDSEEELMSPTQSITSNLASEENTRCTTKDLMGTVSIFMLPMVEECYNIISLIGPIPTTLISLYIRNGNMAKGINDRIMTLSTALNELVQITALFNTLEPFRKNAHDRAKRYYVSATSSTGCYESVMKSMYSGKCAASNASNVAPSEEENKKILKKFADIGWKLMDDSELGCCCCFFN
Protocol: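 Universal 'all 10-mer' protein binding microarrays (Agilent AMADID 015681) probed with GST-tagged S. cerevisiae TFs (full-length or DBD) made by in vitro transcription/translation (PURExpress), about 100-200 nM. Bound TF was detected with fluorescent anti-GST. Each ungapped 8-mer (which stands for itself and its reverse complement) is scored by the PBM enrichment score (E-score), a modified Wilcoxon-Mann-Whitney statistic from -0.5 to +0.5, computed with the Universal PBM Analysis Suite. Scale: above 0.35 generally sequence-specific binding.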

Sequence	PBM E-score
AGCTCACG	-0.088
ACAAAGTA	0.3
GAATTTTA	0.295
CTTAATAC	0.136
GAGTTAAA	0.0599
GAAAAAGC	0.239
CCTACCAC	-0.155
CCTGCCAG	-0.2
ATTAGTTA	0.344
GACCTATC	-0.0417
ATTACTTA	0.35
AAAATATT	0.364
ATTAAATG	0.347
CAGGAAAA	0.387
AAAACTTC	0.176
AAGTTATA	0.166
AACAACTC	0.0616
TCAAAACA	0.298
CTTTTTCC	0.361
AGATTAAA	0.295
GAATTACC	0.139
ACAGCACA	0.144
TGTTATAA	0.19
AGATTTTC	0.322
AAATATTA	0.211
TCAAATAA	0.202

Sequence	PBM E-score
CATTGAAC	0.124
AAGGGGCT	-0.163
GACCGGTC	-0.181
GGCGACCC	-0.301
AAAGATCG	-0.0193
GGAAATTA	0.264
ATCCGGAC	-0.0654
CGAATTAC	0.135
CGAAATAA	0.264
GAATAATA	0.395
ATTTTGTA	0.246
CTCATCAG	0.0236
TCACTGGA	0.00252
AACAATCT	0.168
AATGATGT	0.17
ACTTAGCA	0.00122
ACTAATTA	0.281
GAGCGTTA	0.113
AGGAACAT	0.399
ATTAATAG	0.373
CAGGCTGC	-0.118
AAACTACG	0.0517
CCTGTAGC	-0.353
AAATTGAC	0.108
ATAGGTTC	0.143
TAAATATA	0.353

Sequence	PBM E-score
AGAGGTGG	-0.156
CGGGGGAG	-0.329
GTTATTAA	0.229
ACGGAATG	-0.153
TAGATTGA	0.233
GCAAAGTA	0.113
CATAAATC	0.146
CTTTAATA	0.227
ACCGGTCA	-0.2
CACAGTCG	-0.125
AAAGTTCC	0.132
AATATTTC	0.34
GCGGACTA	-0.0323
CTAGACCC	-0.194
TTAAAGAA	0.117
TACAAACA	0.29
CCAGATTC	-0.16
GATCGAGC	-0.00942
AAAAGTTG	0.133
GACTTAAA	0.0498
AGCAAGCC	-0.126
ATGAAGAA	0.126
TGGGAACA	0.111
AATTAACA	0.295
CTATATTC	0.215
CGCTTATC	-0.00322

Sequence	PBM E-score
GCTGCCCA	-0.153
AGCGATTG	-0.0938
AAGTATAA	0.152
CCACAGGC	-0.336
CAGCAAAC	-0.0765
CCGGAACA	0.447
GGCAGCCA	-0.0547
AATATTTG	0.232
CGGTGACG	-0.0845
GTAATTAA	0.105
ACTAGCCA	0.0538
CCGCTAAC	-0.0857
AACAAACC	0.105
CATGTTCC	0.0191
AATTTATG	0.317
ATATTATG	0.315
AGGCGAGC	-0.174
TAGGAGGA	0.0316
AATTTAAC	0.245
AGTCTCAC	-0.0327
AGGAAAAA	0.431
AGTTAATG	0.216
TAGAAGAA	0.0772
AGTAGCAA	0.152
CTATAATA	0.156
